Reference: PubChem BioAssay
Activity calls are given as the source filed them.

Legend:
[1] = test system: Human papillomavirus type 1a protein E7 (residues 44-93); assay: HPV1a E7 fragment binders on microarrays, primary screen, biochemical, small-molecule microarray, residues 44-93, 635 nm fluorescence (AID 1108); settings: small-molecule microarray binding, fluorescence 635 nm; higher = more signal;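 further: E7 fragment applied at 1 µg/mL in TBST for 1 h at 4 C; score combines spot fluorescence with its signal to noise ratio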
[2] = modulators of HCV replicon luciferase signal, primary screen, HCV replication inhibitor project, Huh7 cells, luciferase reporter (AID 1109); settings: 48 h, higher = more signal;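 further: huh7 hepatoma cells harbouring a luciferase neomycin HCV replicon reporter; luciferase luminescence as measure of HCV replicon replication; test concentration not given here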
[3] = biological target: Left-right determination factor 2 (Homo sapiens) (UniProt O00292); assay: LEFTY2 binders on small-molecule microarrays, primary screen, biochemical, small-molecule microarray, 635 nm fluorescence scan (AID 1110); settings: LEFTY2 binding, higher = more signal
[4] = biological target: Calmodulin-1 (Homo sapiens) (UniProt P0DP23); assay: CALM1 binders on microarrays, EGTA buffer, profiling panel, biochemical, small-molecule microarray, Cy5-labelled CALM1 (AID 1111); settings: Cy5-CALM1 binding fluorescence, higher = more signal;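 further: labelled calmodulin applied in Tris saline Tween buffer holding calcium plus EGTA and DTT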
[5] = biological target: Calmodulin-1 (Homo sapiens) (UniProt P0DP23); assay: calcium-bound CALM1 binders on microarrays, profiling panel, artefact control for SMM control-protein annotation, biochemical, small-molecule microarray, Cy5-labelled CALM1, plus calcium (AID 1112); settings: Cy5-CALM1 binding fluorescence, higher = more signal;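 further: score merges spot fluorescence with signal to noise from triplicate slides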
[6] = small-molecule microarray binders of probe aWnt5a, primary screen, biochemical, biotinylated probe, 635/667 nm fluorescence (AID 1113); settings: higher = more signal;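 further: score merges 667 nm fluorescence intensity with signal-to-noise per printed feature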
[7] = small-molecule microarray binders of probe aShh, primary screen, biochemical, biotinylated probe, 635/667 nm fluorescence (AID 1114); settings: higher = more signal;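 further: probe is biotin-labelled aShh protein from a stem cell growth factor screen; measures binding of labelled protein to compounds printed on the slide; score merges feature fluorescence at 667 nm with signal-to-noise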
[8] = small-molecule microarray binders of probe aNog, primary screen, biochemical, biotinylated probe, 635/667 nm fluorescence (AID 1115); settings: higher = more signal;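 further: probe is biotinylated aNog protein used at 0.15 µg/mL for 1 h at 4 C; z-score combines 667 nm fluorescence of each spot with its signal to noise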
[9] = biological target: Torsin-1A-interacting protein 1 (Homo sapiens) (UniProt Q5JTV8); assay: LAP1 binders from COS7 cell lysate, primary screen, small-molecule microarray, 635/667 nm fluorescence (AID 1116); settings: COS7-hLAP1 lysate binding, 635 nm fluorescence, higher = more signal
[10] = biological target: Alpha-bungarotoxin (Bungarus multicinctus) (UniProt P60615); assay: alpha-bungarotoxin binders on microarray, profiling panel, artefact control for SMM control protein annotation, biochemical, small-molecule microarray, Alexa647 label, 635/667 nm fluorescence (AID 1117); settings: alpha-BTX-A647 binding fluorescence, higher = more signal
[11] = biological target: Albumin (Bos taurus) (UniProt P02769); assay: bovine serum albumin binders on microarray, profiling panel, artefact control for SMM control protein annotation, biochemical, small-molecule microarray, Alexa647 label, 635/667 nm fluorescence (AID 1118); settings: BSA-A647 binding, fluorescence 635 nm, higher = more signal;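 further: score merges 667 nm emission intensity and signal-to-noise per printed compound spot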
[12] = small-molecule microarray binders of probe aXIP, primary screen, biochemical, NeuroSMM set, 635/667 nm fluorescence (AID 1119); settings: higher = more signal, called active from +8 up or from −8 down;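 further: probe is the protein aXip251-270 applied at 1 µg/mL to compound-printed slides; binding of probe to printed compounds measured as 667 nm fluorescence plus signal to noise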
[13] = small-molecule binders of probe aNOTCH3, primary screen, biochemical, small-molecule microarray, 635/667 nm fluorescence (AID 1120); settings: higher = more signal;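 further: probe is a biotin-tagged antibody raised against NOTCH3 rather than NOTCH3 protein; score merges spot fluorescence near 667 nm with spot signal to noise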
[14] = small-molecule binders of probe aNOTCH2, primary screen, biochemical, small-molecule microarray, 635/667 nm fluorescence (AID 1121); settings: higher = more signal;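 further: score merges feature fluorescence read at 667 nm with its signal to noise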
[15] = biological target: Carbonic anhydrase 2 (Homo sapiens) (UniProt P00918); assay: CAII small-molecule binders, profiling panel, biochemical, small-molecule microarray, Alexa647-labelled CAII (AID 1122); settings: CAII-A647 binding fluorescence, higher = more signal
[16] = COS7 lysate on small-molecule microarray, probe aHis, 635 nm (AID 1123); settings: COS7 cell lysate, fluorescence, higher = more signal;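 further: z-score combines 667nm fluorescence intensity with signal-to-noise per printed compound spot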
[17] = compound binding in COS7 lysate, probe aLAP1, primary screen, cell lysate, small-molecule microarray (AID 1124); settings: probe aLAP1, fluorescence, higher = more signal;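 further: lysate comes from COS7 cells expressing LAP1 and is applied at 0.3 µg/mL; score merges spot fluorescence near 667 nm with signal-to-noise over triplicate slides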
[18] = test system: Sam68 (KHDRBS1); assay: Sam68 small-molecule binders, primary screen, biochemical, small-molecule microarray, 635 nm fluorescence (AID 1125); settings: small-molecule microarray binding, higher = more signal;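 further: score merges 667 nm channel intensity with signal to noise over triplicate slides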
[19] = test system: Chordin-like protein 2 (CHRDL2); assay: CHRDL2 small-molecule binders, primary screen, biochemical, small-molecule microarray, 635 nm fluorescence (AID 1126); settings: small-molecule microarray binding, fluorescence 635 nm; higher = more signal;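 further: printed compound slides probed with Chrdl2 protein at 4 µg/mL for 1 h at 4 C; score merges 667 nm emission intensity with signal to noise over three replicate slides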
[20] = biological target: Concanavalin-A (Canavalia ensiformis) (UniProt P02866); assay: ConA small-molecule binders, primary screen, artefact control for SMM control protein annotation, biochemical, small-molecule microarray, Alexa647 label, 635 nm (AID 1127); settings: ConA-A647 binding fluorescence, higher = more signal;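 further: z combines 667 nm emission intensity with signal-to-noise across three replicate slides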
Concanavalin-A (Canavalia ensiformis), sequence (P02866 whole entry, looked up): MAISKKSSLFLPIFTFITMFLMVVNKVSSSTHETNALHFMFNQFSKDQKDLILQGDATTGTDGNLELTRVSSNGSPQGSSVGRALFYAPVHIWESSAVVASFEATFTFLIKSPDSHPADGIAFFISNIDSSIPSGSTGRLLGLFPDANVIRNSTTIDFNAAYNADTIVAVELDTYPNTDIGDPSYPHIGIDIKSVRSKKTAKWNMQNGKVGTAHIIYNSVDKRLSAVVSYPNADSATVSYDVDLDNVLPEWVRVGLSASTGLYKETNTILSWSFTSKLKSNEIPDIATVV

Torsin-1A-interacting protein 1 (Homo sapiens), sequence (Q5JTV8 whole entry, looked up): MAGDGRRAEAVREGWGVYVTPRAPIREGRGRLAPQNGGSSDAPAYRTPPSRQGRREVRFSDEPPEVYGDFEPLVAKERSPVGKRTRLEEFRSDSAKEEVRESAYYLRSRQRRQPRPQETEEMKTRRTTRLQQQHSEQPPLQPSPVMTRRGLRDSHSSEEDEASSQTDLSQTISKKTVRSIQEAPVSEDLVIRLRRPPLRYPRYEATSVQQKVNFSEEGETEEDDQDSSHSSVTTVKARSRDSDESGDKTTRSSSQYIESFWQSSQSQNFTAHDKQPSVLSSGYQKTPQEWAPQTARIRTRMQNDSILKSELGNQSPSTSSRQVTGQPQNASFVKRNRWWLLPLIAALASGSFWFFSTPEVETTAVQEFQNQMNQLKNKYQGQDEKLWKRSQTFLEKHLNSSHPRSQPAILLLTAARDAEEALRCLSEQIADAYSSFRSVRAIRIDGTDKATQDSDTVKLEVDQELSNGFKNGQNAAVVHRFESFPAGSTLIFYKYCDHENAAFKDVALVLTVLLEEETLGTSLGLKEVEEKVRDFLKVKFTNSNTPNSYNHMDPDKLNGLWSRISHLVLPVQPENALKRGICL
Albumin (Bos taurus), sequence (P02769 whole entry, looked up): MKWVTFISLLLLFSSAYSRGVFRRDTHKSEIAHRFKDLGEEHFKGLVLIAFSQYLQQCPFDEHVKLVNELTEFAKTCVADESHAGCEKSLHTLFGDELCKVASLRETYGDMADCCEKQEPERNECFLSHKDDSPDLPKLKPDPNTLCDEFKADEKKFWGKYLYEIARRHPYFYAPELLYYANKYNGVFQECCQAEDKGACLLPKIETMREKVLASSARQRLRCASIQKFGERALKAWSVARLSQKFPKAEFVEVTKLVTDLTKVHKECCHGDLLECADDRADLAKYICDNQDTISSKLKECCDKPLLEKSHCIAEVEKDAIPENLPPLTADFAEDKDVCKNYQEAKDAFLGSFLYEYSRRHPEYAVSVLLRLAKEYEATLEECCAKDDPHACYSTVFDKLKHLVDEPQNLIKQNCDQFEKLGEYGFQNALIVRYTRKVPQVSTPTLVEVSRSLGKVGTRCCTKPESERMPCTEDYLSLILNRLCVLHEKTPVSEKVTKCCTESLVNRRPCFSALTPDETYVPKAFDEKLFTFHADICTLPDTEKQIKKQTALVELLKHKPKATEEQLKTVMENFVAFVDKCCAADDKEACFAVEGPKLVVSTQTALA
Alpha-bungarotoxin (Bungarus multicinctus), sequence (P60615 whole entry, looked up): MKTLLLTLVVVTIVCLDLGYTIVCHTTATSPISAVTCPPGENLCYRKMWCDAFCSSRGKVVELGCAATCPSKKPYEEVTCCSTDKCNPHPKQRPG
Left-right determination factor 2 (Homo sapiens), sequence (O00292 whole entry, looked up): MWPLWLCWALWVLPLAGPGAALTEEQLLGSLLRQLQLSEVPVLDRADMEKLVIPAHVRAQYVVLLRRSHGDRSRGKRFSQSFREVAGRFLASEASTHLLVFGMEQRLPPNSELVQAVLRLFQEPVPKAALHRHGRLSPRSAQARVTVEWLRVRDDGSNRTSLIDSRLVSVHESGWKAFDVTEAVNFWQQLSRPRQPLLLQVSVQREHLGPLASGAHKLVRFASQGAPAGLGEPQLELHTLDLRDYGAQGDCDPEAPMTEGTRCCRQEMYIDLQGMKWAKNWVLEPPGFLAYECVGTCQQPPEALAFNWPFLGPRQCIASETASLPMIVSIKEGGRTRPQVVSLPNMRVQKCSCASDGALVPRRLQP

Row | SMILES | composite z-score [1] | z-score [2] | composite z-score [3] | composite z-score [4] | composite z-score [5] | composite z-score [6] | composite z-score [7] | composite z-score [8] | composite z-score [9] | composite z-score [10] | composite z-score [11] | composite Z-score [12] | composite z-score [13] | composite z-score [14] | composite z-score [15] | composite z-score [16] | composite z-score [17] | composite z-score [18] | composite z-score [19] | composite z-score [20]
1 | O=C1O[C@@H](c2ccccc2)[C@@H](c2ccccc2)N2[C@@H](c3ccc(OCCO)cc3)[C@]3(C(=O)Nc4ccccc43)[C@@H](C(=O)O)[C@H]12 | 0.908 | -1.47 | -0.318 | -0.0663 | 0.883 | 0.779 | 0.297 | 2.26 | -0.308 | 0.323 | -0.0883 | -0.24 (inactive) | 1.09 | 0.464 | 0.745 | 1.03 | 0.741 | 0.428 | -0.12 | 0.539
2 | O=C(NCC(F)(F)F)[C@@H]1c2ccccc2C(=O)N(Cc2ccc(OC(F)(F)F)cc2)[C@H]1c1ccc(CO)cc1 | 1.4 | -0.971 | 0.174 | -0.112 | 0.0084 | -0.0704 | 0.0839 | -0.224 | 0.148 | 0.173 | 0.0667 | -0.348 (inactive) | -0.0647 | -0.14 | 0.65 | 0.96 | 0.203 | 0.761 | -0.374 | 0.711
3 | O=C1OCCC=C[C@H]2OC34C=CCN(Cn5nnc6ccccc65)C(=O)[C@H]3N(CCCCCCO)C(=O)[C@@H]4C12 (stereo not given in full) | -0.607 | 0.333 | -1.51 | -0.204 | 0.646 | -0.208 | -0.179 | -0.142 | -0.0637 | -1.27 | -0.587 | 0.688 (inactive) | -0.429 | -0.0532 | 0.875 | -0.591 | 0.755 | -0.365 | -1.31 | -0.718
4 | COCCOC(=O)N1C(=O)[C@@]2(c3cc(C#Cc4ccc(OC)cc4)ccc31)[C@H](c1ccc(O)cc1)N1[C@H](c3ccccc3)[C@H](c3ccccc3)OC(=O)[C@H]1[C@@H]2C(=O)N1CCCCCCC1 | 0.699 | -0.48 | 0.187 | 1.54 | 0.946 | -0.151 | 0.199 | 1.48 | 2.14 | 0.63 | 0.802 | -0.182 (inactive) | 0.7 | -0.131 | 0.466 | 2.11 | 0.575 | 0.722 | -0.508 | 0.498
5 | C=C(C)c1cc2c(c(CCCCCC)n1)[Si](C(C)C)(C(C)C)OC2 | -1.01 | -0.35 | -1.08 | -0.689 | 0.603 | -0.145 | -0.123 | -0.295 | -1.07 | -0.676 | -0.923 | -0.335 (inactive) | -0.296 | -0.146 | -0.484 | -0.369 | -0.603 | -0.631 | -1.41 | -0.277
6 | CC(C)(C)OC(=O)CC[C@@]1(C(=O)NCc2ccccc2)N=C(c2ccc(OCCCO)cc2)O[C@@H]1c1ccccc1N=[N+]=[N-] | 0.912 | -0.339 | 0.529 | 1.15 | 0.493 | 0.112 | 0.232 | 1.9 | 0.899 | 2.1 | 0.952 | 0.399 (inactive) | 0.66 | 0.115 | 0.73 | 2.97 | 0.935 | 1.29 | 0.134 | 1.04
7 | C[C@@H]1ON(c2ccc(C(=O)OC(C)(C)C)cc2)[C@H](c2ccc(O)cc2)[C@H]1C(=O)N1C(=O)OC[C@H]1Cc1ccccc1 | 0.606 | -3.77 | 0.545 | 1.35 | 0.307 | 0.0215 | -0.138 | 0.495 | 0.848 | 0.485 | 0.31 | 0.522 (inactive) | 0.0836 | -0.0449 | 0.217 | 0.58 | 0.581 | 1.31 | 0.448 | 1.03
8 | CCOC(=O)C[C@H]1[C@H](OC(=O)c2cc3ccccc3oc2=O)[C@@H](NC(=O)c2ccc(-c3ccccc3)cc2)c2cc(OCCCO)ccc2N1C(=O)c1ccc2ccccc2n1 | 1.38 | -0.989 | 0.48 | 0.0371 | -0.455 | -0.104 | -0.195 | -0.253 | 0.624 | 0.422 | 0.111 | 0.6 (inactive) | 0.0864 | -0.147 | 0.4 | 0.837 | 0.205 | 1.32 | 0.492 | 0.708
9 | [N-]=[N+]=Nc1ccccc1[C@H]1OC(c2ccc(OCCCO)cc2)=N[C@@]1(CCS(=O)(=O)c1ccccc1)C(=O)NCCN1CCOCC1 | 1.4 | 0.517 | -0.354 | 0.757 | -0.368 | 0.0246 | 0.315 | 1.03 | 0.936 | 0.755 | 0.189 | -0.363 (inactive) | 0.189 | 0.069 | 0.449 | 1.72 | 0.503 | 1.31 | 0.577 | 0.923
10 | O=C(NCC(F)(F)F)[C@@H]1c2ccccc2C(=O)N(Cc2ccccc2C(F)(F)F)[C@H]1c1ccc(CO)cc1 | -0.315 | -0.941 | -1.02 | 0.0216 | 0.792 | -0.276 | 0.0044 | -0.101 | -0.121 | -0.695 | 0.0104 | 1.89 (inactive) | -0.0824 | 0.0667 | 0.758 | 0.891 | 0.234 | 0.163 | -0.572 | -0.104
11 | COCCCNC(=O)[C@@]1(Cc2ccccc2CN=[N+]=[N-])N=C(c2ccc(OCCCO)cc2)O[C@H]1c1ccccc1 | 1.47 | -2.84 | -0.0313 | 1.34 | 0.475 | 0.0257 | 0.313 | 0.999 | 1.62 | 1.52 | 0.954 | 0.443 (inactive) | 0.269 | -0.0006 | 0.254 | 2.85 | 0.832 | 1.3 | -0.751 | 1.03
12 | O=C1O[C@@H](c2ccccc2)[C@@H](c2ccccc2)N2[C@@H](c3ccccc3OCCO)[C@]3(C(=O)Nc4ccc(C#CCCO)cc43)[C@@H](C(=O)N3CCCCCCC3)[C@H]12 | 1.51 | -1.74 | 1.82 | 3.18 | 1.89 | 1.64 | 3.42 | 3.79 | 5.67 | 4.61 | 0.366 | 10.6 (active) | 2.26 | 1.23 | 0.972 | 5.27 | 1.6 | 1.3 | 1.72 | 1.2
